Experiment [1] is described as follows: viability loss in pontine glioma line – cell-based, SU-DIPG-XIII, MIPE4.0, CellTiter-Glo, qHTS, dose response (AID 1347061; cut-off not given, nearly all actives have AC50 up to about 37 µM;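 also: cells exposed to compound for 48 hours before readout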). The note with it: CellTiter-Glo ATP luminescence. (In general: In ATP-based viability assays light output follows the ATP content of the culture.)
Experiment [2] in a line: viability loss in pontine glioma line – cell-based, JHH-DIPG-1, MIPE4.0, CellTiter-Glo, qHTS, dose response (AID 1347062; cut-off not given, nearly all actives have AC50 up to about 27 µM). Conditions: JHH-DIPG-1 viability, CellTiter-Glo ATP luminescence.
A short description of experiment [3]: viability loss in pontine glioma line – cell-based, SU-DIPG-IV, MIPE4.0, CellTiter-Glo, qHTS, dose response (AID 1347063).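 Also: compound exposure lasted 48 hours before the viability readout.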 The note with it: CellTiter-Glo ATP luminescence.
Experiment [4] can be described thus: growth inhibition of DIPG cells – cell-based, MIPE4.0 library, CellTiter-Glo luminescence, qHTS (AID 1347066).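 Also: cells exposed to compound for 48 hours before readout.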 Conditions: SU-DIPG-VI viability, CellTiter-Glo ATP luminescence.
A short description of experiment [5]: viability loss with induced miR-34 in A549 – imaging, A549 dox-inducible miR-34, nuclei and caspase counts, primary screen (AID 1347080;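 active = compounds whose cell count with miR-34 switched on is under 0.7 times the count with it off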). Conditions: A549 miR-34 inducible, Hoechst nuclei count, 48 h.
Experiment [6] in a line: MELAS cybrid and Rieske KO viability enhancers – cell-based, MELAS cybrids, Rieske KO mouse fibroblasts, CellTiter-Glo, primary screen (AID 1508586;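 active = mean z-score across replicates of 1.96 or higher in either the MELAS or the Rieske mutant cell line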;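 also: z relative to plate mean and SD of compound and empty wells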). Conditions: low glucose.

The structures appear in SMILES notation. Records with an inconclusive call do not appear. Activity calls are given as the source filed them. Unless noted, the limit is not given here; nearly all actives have AC50 up to about 30 µM.

Experimental findings from PubChem BioAssay are described below.

For the molecule `CC[C@H]1OC(=O)[C@H](C)[C@@H](O[C@H]2C[C@@](C)(OC)[C@@H](O)[C@H](C)O2)[C@H](C)[C@@H](O[C@@H]2O[C@@H](C)C[C@H](N(C)C)[C@H]2O)[C@](C)(O)C[C@@H](C)C(=O)[C@H](C)[C@@H](O)[C@]1(C)O`, the molecule was classed as inactive in experiment [1], in experiment [2], in experiment [3] and in experiment [4].
Take `CO/N=C(/C(=O)N[C@@H]1C(=O)N2C(C(=O)O)=C(Cn3ccc(=N)n3CCO)CS[C@H]12)c1csc(N)n1`: the result in experiment [1], in experiment [2], in experiment [3] and in experiment [4] was inactive.
On to `C[C@]12C=CC(=O)N[C@@H]1CC[C@@H]1[C@@H]2CC[C@]2(C)[C@@H](C(=O)Nc3cc(C(F)(F)F)ccc3C(F)(F)F)CC[C@@H]12`, for which the call in experiment [1], in experiment [2] and in experiment [3] was inactive.
As to `Cn1c(N2CCCCS2(=O)=O)nc(C(=O)NCc2ccc(F)cc2)c(O)c1=O`, the result in experiment [1], in experiment [2], in experiment [3] and in experiment [4] was inactive. Also, the fold change is 0.915 (inactive) in experiment [5] (stronger effect = lower value, cell number ratio, induced over uninduced) and 0.973 in experiment [5] (measured here: relative caspase fold change +Dox/-Dox). Further, the cell count was determined as 7350 in experiment [5] (measured here: total cells with miR-34 induction, stronger effect = lower value) and 8040 in experiment [5] (measured here: total cells without miR-34 induction). Also, the z-score in experiment [6] (MELAS cybrid survival, CellTiter-Glo 48 h, stronger effect = higher value) is -0.418 (inactive); in experiment [6] (Rieske KO mouse fibroblast survival, CellTiter-Glo 72 h), 0.522.
For `N#CC(=C(O)c1ccc(Cl)cc1Cl)c1nc2cc(Cl)ccc2c(=O)[nH]1`, the result in experiment [1], in experiment [2], in experiment [3] and in experiment [4] was inactive.
